PubChem BioAssay (EPA / NIEHS)
“And” between values parts separate entries of the source, which are not always exact repeats. Identical values can stand only once. Inconclusive results are not listed. Some compounds were tested as several samples or in several runs, with calls that do not always agree. The source made the active and inactive calls. How the source made its calls, unless noted: active means hit-call score of the fitted dose curve at least 0.9, where 1 is the maximum; inactive means score below 0.9.

Experiments:
[1] = CCTE_Shafer_MEA_dev_mutual_information_norm: CCTE's Neural Network Formation Assay for Mutual Information Normalization, Shafer Lab (AID 2284091);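 on AC50: mutual information between electrodes summarised as area under curve across four recording days; potency is for a decrease in mutual information relative to DMSO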
Outline: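 Shared information across electrodes, tracked on days 5, 7, 9 and 12 of network development and collapsed as trapezoidal area under the curve. Rat cortical cultures were treated continuously from plating, with treatment renewed at feeds on DIV 5 and 9; DMSO baseline, negative-direction fit.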

[2] = CCTE_Shafer_MEA_dev_correlation_coefficient_mean: CCTE's Neural Network Formation Assay for Mean Correlation Coefficient, Shafer Lab (AID 2284093);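 on AC50: well mean pairwise spike train correlation integrated as AUC over recording days 5 to 12; potency fitted for loss of correlation relative to DMSO vehicle wells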
Outline: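 Primary rat cortical neurons on PEI-coated 48-well MEA plates (16 electrodes/well) were exposed from plating day 0 through DIV12, with compound renewed at DIV5 and 9. Pairwise spike correlations were averaged per well; trapezoidal AUC across DIV5, 7, 9, 12.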

[3] = UKN2_HCS_IMR90_neural_migration: University of Konstanz (UKN) Leist Lab Neural Crest Cell Migration Assay in human induced IMR90 Pluripotent Stem Cells (UKN2) (AID 2284204); conditions: actives raise or lower the signal
Outline: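 High-content imaging of calcein-AM and Hoechst stained cells quantifies migration into a stopper-defined gap after 24 h compound exposure. Neural crest cells from IMR90 iPSC migrated 24 h in EGF/FGF N2-S medium before dosing; DMSO baseline.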

[4] = IUF_NPC1b_proliferation_BrdU_72hr: Leibniz Research Institute for Environmental Medicine (IUF) 72-hour Neural Progenitor Cell Bromodeoxyuridine (BrdU) Proliferation Assay (NPC1b) (AID 2284207)
Outline: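 Human fetal cortex-derived (GW 16-19) neural progenitor spheres, 0.25-0.35 mm, one per well in EGF/FGF proliferation medium, exposed to compound for 72 h at 37C, pH 7.2-7.6. BrdU incorporation over the final 16 h read by luminescence ELISA, relative to DMSO.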

[5] = IUF_NPC1a_proliferation_area_72hr: Leibniz Research Institute for Environmental Medicine (IUF) 72-hour Neural Progenitor Cell Proliferation Area Assay (NPC1a) (AID 2284208)
Outline: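 Single 0.25–0.35 mm human fetal neural progenitor spheres in proliferation medium with EGF and FGF, exposed 72 h from plating without renewal at 37C, pH 7.2-7.6. Sphere area growth measured by automated phase-contrast imaging, relative to DMSO.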

[6] = IUF_NPC1_viability_72hr: Viability Assessment at 72 hours in the Leibniz Research Institute for Environmental Medicine (IUF) Neural Progenitor Cell Proliferation Assay (NPC1) (AID 2284209)
Outline: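 Alamar blue fluorescence (RFU) after 72 h exposure, normalized to DMSO baseline. hNPC spheres from GW 16-19 fetal cortex, single sphere per well in growth-factor medium; no compound renewal.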

[7] = CCTE_Mundy_HCI_Cortical_Synap_Neur_Matur_NeuriteSpotCountPerNeuriteLength: CCTE's Synaptogenesis and Neurite Maturation Assay in rat cortical cells for Neurite Spot Count per Neurite Length, Mundy Lab (AID 2284210)
Outline: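 Synaptophysin spots per unit neurite length, measured by automated imaging of MAP2/synaptophysin/Hoechst-stained neurons. Cultures from rat cortex received chemical at DIV 7 with media change through DIV 12; glial growth arrested by AraC at DIV 5; DMSO baseline.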

[8] = CCTE_Mundy_HCI_Cortical_NOG_NeuriteCount: CCTE's Neurite Outgrowth Assay in rat cortical cells for Neurite Count, Mundy Lab (AID 2284212);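 further: cells fixed about two days after chemical exposure began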
Outline: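 Rat cortical primary cells; compound added 2 h post-plating, 1/10 dilution of working solution. Anti-betaIII-tubulin/AF488 ICC; ArrayScan neurite count vs DMSO.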

[9] = CCTE_Mundy_HCI_Cortical_NOG_NeuriteLength: CCTE's Neurite Outgrowth Assay in rat cortical cells for Neurite Length, Mundy Lab (AID 2284213);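 on AC50: neurites imaged about 48 to 50 h after chemical exposure began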
Outline: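 First, rat primary cortical cells were plated and, 2 h later, given test chemical as a 1/10 dilution. Finally, βIII-tubulin immunostaining enabled automated imaging of neurite length.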

[10] = CCTE_Mundy_HCI_Cortical_Synap_Neur_Matur_NeuriteLength: CCTE's Synaptogenesis and Neurite Maturation Assay in rat cortical cells for Neurite Length, Mundy Lab (AID 2284214)
Outline: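 Read-out: high-content imaging of MAP2-labelled neurites, with synaptophysin and Hoechst co-stain, in rat cortical cultures fixed at DIV 12. Activity fitted in positive direction relative to DMSO baseline.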

[11] = CCTE_Mundy_HCI_Cortical_Synap_Neur_Matur_NeuriteSpotCountPerNeuron: CCTE's Synaptogenesis and Neurite Maturation Assay in rat cortical cells for Neurite Spot Count per Neuron Count, Mundy Lab (AID 2284215)
Outline: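 Rat primary cortical cultures given AraC at DIV 5, dosed from DIV 7 to DIV 12 with media change. Fixed, stained for MAP2, synaptophysin and Hoechst; neurite-associated synaptophysin puncta per neuron quantified by high-content imaging versus DMSO.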

[12] = CCTE_Mundy_HCI_Cortical_Synap_Neur_Matur_SynapseCount: CCTE's Synaptogenesis and Neurite Maturation Assay in rat cortical cells for Synapse Count, Mundy Lab (AID 2284218)
Outline: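 Read-out: synapse number per neuron, automated high-content imaging of fixed cells immunostained for MAP2 and synaptophysin plus Hoechst nuclei. Rat primary cortical cultures, AraC at DIV 5, chemical dosing DIV 7–12. Positive-direction fit relative to DMSO.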

[13] = CCTE_Mundy_HCI_Cortical_Synap_Neur_Matur_NeuriteCount: CCTE's Synaptogenesis and Neurite Maturation Assay in rat cortical cells for Neurite Count, Mundy Lab (AID 2284222)
Outline: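 Rat cortical neurons, 96-well; AraC DIV 5; chemical + media change DIV 7; end DIV 12. Fix PFA/Hoechst, anti-MAP2 + anti-synaptophysin IF. HCI neurite count vs DMSO baseline.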

[14] = CCTE_Mundy_HCI_Cortical_Synap_Neur_Matur_CellBodySpotCount: CCTE's Synaptogenesis and Neurite Maturation Assay in rat cortical cells for Cell Body Spot Count, Mundy Lab (AID 2284223)
Outline: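 Primary rat cortical cultures, AraC added at DIV 5; dosed DIV 7 through DIV 12 […]. Fixed, stained for MAP2 and synaptophysin with Hoechst; cell body-associated synaptophysin puncta per neuron counted by high-content imaging, loss vs DMSO.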

[15] = UKN4_HCS_LUHMES_neurite_outgrowth: University of Konstanz (UKN) Leist Lab Neurite Outgrowth Assay in human LUHMES cells (UKN4) (AID 2284206); conditions: actives raise or lower the signal
Outline: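 Read-out: calcein-AM neurite area by high-content fluorescence imaging, with Hoechst H-33342 viability counterstain, after 24 h chemical exposure of day-2 differentiated LUHMES cells. Activity fitted bidirectionally against DMSO baseline.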

[16] = CCTE_Mundy_HCI_hNP1_Pro_ResponderAvgInten: CCTE's Proliferation Assay in human neuroprogenitor cells, Mundy Lab (AID 2284224; active means hit-call score of the fitted dose curve at least 0.9, where 1 is the maximum;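 further: human neural progenitor cells hNP1 derived from WA09 embryonic stem cells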)
Outline: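 Proliferation was scored as BrdU labelling intensity in human neural progenitors derived from WA09 embryonic cells, measured 26.25 hours after chemical dosing. Activity was fitted relative to DMSO.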

[17] = TAMU_PeakParms_SingleDonor1434_Chronotropy: Texas A&M University (TAMU) 1.5-hr Human Induced Pluripotent Stem Cell (iPSC)-derived Cardiomyocytes Calcium (Ca+2) Flux Assay for Cardiotoxicity: Chronotropy (changes in peak frequency) (AID 2284217); conditions: actives raise or lower the signal
Outline: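 Beat rate, as mean Ca2+-flux peak frequency, was read from donor 1434 iPSC cardiomyocytes 90 min after exposure to 0.2–100 uM test chemical (0.5% DMSO). Wells that stopped beating were excluded; EC05 from bidirectional DMSO-referenced fitting.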

[18] = CCTE_Mundy_HCI_hN2_NOG_NeuriteLength: CCTE's Neurite Outgrowth Assay in human hN2 cells for Neurite Length, Mundy Lab (AID 2284220; active means hit-call score of the fitted dose curve at least 0.9, where 1 is the maximum)
Outline: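 Plate hNP1-derived neurons, then add chemical 2 h later as a 1/10 dilution. Stain with anti-βIII-tubulin then Alexa Fluor-488 secondary, and image automatically to measure neurite length.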

[19] = CCTE_Mundy_HCI_hN2_NOG_NeuriteCount: CCTE's Neurite Outgrowth Assay in human hN2 cells for Neurite Count, Mundy Lab (AID 2284219; active means hit-call score of the fitted dose curve at least 0.9, where 1 is the maximum)
Outline: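 In this morphology assay, hNP1-derived neurons received test chemical 2 h post-plating and were fixed two days later in warm paraformaldehyde/sucrose containing Hoechst 33342. Neurites, labelled by rabbit anti-βIII-tubulin (1:800) and Alexa Fluor-488 (1:500), were counted automatically.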

[20] = CCTE_Mundy_HCI_hN2_NOG_NeuronCount: CCTE's Neurite Outgrowth Assay in human hN2 cells for Neuron Count, Mundy Lab (AID 2284221; active means hit-call score of the fitted dose curve at least 0.9, where 1 is the maximum)
Outline: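 Read-out is the number of betaIII-tubulin-positive neurons imaged by automated high-content analysis, with DMSO as negative control.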

Measured: AC50

CNC(=O)Oc1cccc2c1OC(C)(C)C2
inactive: [1] | [2] | [3] | [4] | [5] | [6] | [7] | [8] | [9] | [10] | [11] | [12] | [13] | [14]

CCC[CH2][Sn]([Cl])([CH2]CCC)[CH2]CCC
active: [1] 0.0231 µM | [2] 0.0772 µM | [3] 195 nM | [15] 119 nM | [4] 112 nM | [5] 673 nM | [6] 535 nM | [7] 37.5 nM | [8] 112 nM | [9] 88.2 nM | [10] 46.8 nM | [11] 37 nM | [12] 56.9 nM | [14] 102 nM | [16] 188 nM
inactive: [13]

CC(C)(C)C(O)(CCc1ccc(Cl)cc1)Cn1cncn1 (stereo not drawn)
inactive: [4] | [5] | [7] | [8] | [9] | [11] | [17] | [12] | [18] | [13] | [14] | [16]
active: [1] 2.24 µM | [2] 15 µM | [6] 439 nM | [10] 10200 nM

CC(C)COC(=O)c1ccccc1C(=O)OCC(C)C
active: [1] 22.2 µM | [2] 13.9 µM | [7] 87900 nM | [10] 80200 nM | [11] 77800 nM | [12] 79600 nM | [13] 88700 nM | [14] 83800 nM
inactive: [3] | [4] | [5] | [6] | [8] | [9] | [16]

CN(C)[C@@H]1C(=O)C(C(N)=O)=C(O)[C@@]2(O)C(=O)C3=C(O)c4c(O)cccc4[C@@](C)(O)[C@H]3C[C@@H]12
inactive: [1] | [2] | [7] | [8] | [9] | [10] | [11] | [12] | [13] | [14]

COP(=S)(OC)SCN1C(=O)c2ccccc2C1=O
inactive: [1] | [2] | [3] | [5] | [6] | [7] | [8] | [9] | [10] | [11] | [12] | [13] | [14] | [16]
active: [1] 22.7 µM | [2] 19 µM | [4] 499 nM | [19] 33500 nM | [18] 31100 nM | [20] 23100 nM

CCCCOC(=O)c1ccccc1C(=O)OCc1ccccc1
inactive: [1] | [2] | [3] | [5] | [6] | [7] | [8] | [9] | [10] | [11] | [12] | [13] | [14] | [16]
active: [4] 82000 nM

CCNS(=O)(=O)C(F)(F)C(F)(F)C(F)(F)C(F)(F)C(F)(F)C(F)(F)C(F)(F)C(F)(F)F
active: [1] 2.98 µM and 2.72 µM | [2] 2.98 µM and 4.98 µM
